Experimental data taken from PubChem BioAssay AID651744 (Broad Institute, 2012).
Screen size: about 5,600 compounds; about 3,100 (55%) were called active. About 3% were inconclusive and are not listed. So high a share suggests a set chosen from earlier hits. A selection follows. Unmarked numbers belong to inactive results.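 How the source made its calls: active means mean loss of cell viability signal at or above a set limit, and enough replicates individually reaching it; inconclusive means meets only the mean limit or only the replicate share; inactive means meets neither condition.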

Assay: NIH/3T3 fibroblast cytotoxicity, confirmation, cytotoxicity control, cell-based, cherry-pick, single point, set 2 (AID 651744);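 further: 0% = median of neutral control wells and 100% = median of positive control wells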
Details: NIH/3T3 viability, CellTiter-Glo ATP luminescence, 90 h; at 24.9 µM; hits give high values
In the case of `O=C(Cc1ccccn1)N1CCCCN2[C@@H](CO)[C@@H](c3ccc(C#Cc4ccccc4)cc3)[C@@H]2C1`, the inhibition is reported as 103% (active). Work on `COc1ccc(-c2ccc([C@H]3[C@H](CO)N4CCCCN(C(=O)Cc5ccncc5)C[C@@H]34)cc2)cc1` yielded an inhibition of 18.4%. `C/C=C/c1ccc([C@H]2[C@H](CO)N3CCCCN(C(=O)Cc4ccncc4)C[C@@H]23)cc1` showed an inhibition of 3.85%. With `COc1ccc(C#Cc2ccc([C@H]3[C@H](CO)N4CCCCN(C(=O)Cc5ccccc5)C[C@@H]34)cc2)cc1` the inhibition was 106% (active). In the case of `O=C(Cc1cccnc1)N1CCCCN2[C@@H](CO)[C@H](c3ccc(C#CC4CCCC4)cc3)[C@@H]2C1`, the inhibition is reported as 105% (active).
